# Results from ChEMBL document CHEMBL1157539, “Thousands of chemical starting points for antimalarial lead identification” (Nature, 2010).
# Tested on: Plasmodium falciparum
# Assay: GSK_TCMDC: Inhibition of Plasmodium falciparum 3D7 in whole red blood cells, using parasite LDH activity as an index of growth. Test compounds present at 2uM
# Format: functional
row,Structure (SMILES),Inhibition
1,O=C(NC(CCCN1CCC(c2ccccc2)CC1)c1ccc(Cl)c(Cl)c1)c1cc(C(F)(F)F)cc(C(F)(F)F)c1 (stereo not drawn),92%
2,CCCc1cc(OC)c(C[C@@H]2c3cc(O)c(Cl)cc3CCN2C)cc1OC.Cl,98%
3,CS(=O)(=O)CCNCc1nc(-c2ccc3c(=O)[nH]cnc3c2)cs1,86%

# Tested on: Plasmodium falciparum
# Assay: GSK_TCMDC: Inhibition of Plasmodium falciparum Dd2 in whole red blood cells, using parasite LDH activity as an index of growth. Test compounds present at 2uM
# Format: functional
row,Structure (SMILES),Inhibition
1,Cc1ccc(Cl)cc1N1CCN(CCCNC(=O)C2CCN(c3nc4ccccc4[nH]3)CC2)CC1,0%
2,Br.CCCC1N=C(N)N=C(N)N1c1ccc(C)cc1 (stereo not drawn),2%
3,Cc1ccccc1C1CCN(C2CCC(NC(=O)c3ccc(-c4cccs4)s3)CC2)CC1 (stereo not drawn),54%
4,COc1cc(NC(=O)c2ccc3oc4ccccc4c3c2)ccc1OCCN1CCCCC1.Cl,11%
5,Cc1ccc(CNC(=O)[C@H](Cc2ccccc2)Nc2cc(C)nc(Nc3ccccc3)n2)cc1.O=C(O)C(F)(F)F,91%
6,COc1ccc2nccc([C@@H](O)CN3CCC(NC/C=C/c4cccnc4)CC3)c2c1.CS(=O)(=O)O,19%
7,CSc1ccc(NC(=O)Nc2cc(C)nc3ccccc23)cc1,23%
8,COc1ccc(Nc2nc(NC3CCCC3)cc(-c3ccc(OC)cc3)n2)cc1,15%
9,Nc1ncc(-c2ccsc2)c2ccc(-c3cnc[nH]3)cc12,70%
10,COc1cc(-c2nc(-c3ccc(C(=O)c4ccc(F)cc4)cc3)c(-c3ccccc3)[nH]2)cc(OC)c1O,100%
11,CCCNC(=O)c1ccnc(-c2ccc(CNC3Cc4ccccc4C3)cc2)c1.O=C(O)C(F)(F)F,21%
12,CCN(CCC1(c2ccc(Cl)c(Cl)c2)CN(C(=O)c2cc(OC)c(OC)c(OC)c2)CCO1)C1CC2c3ccccc3CC21 (stereo not drawn),65%
13,CCS(=O)(=O)c1ccc(OC)c(Nc2nccc(-c3c(-c4cccc(NC(=O)c5c(F)cccc5F)c4)nn4ncccc34)n2)c1,88%
14,Cc1cccc2nc(-c3ccc(-c4cccc(CNCc5ccccc5)c4)cc3)[nH]c12.O=C(O)C(F)(F)F,52%
15,CCOC(=O)c1nc(-c2ccccc2)[nH]c1-n1nc(C)cc1C,9%
16,CCOc1ccc(-c2nonc2NC(=O)CC(C)C)cc1OCC,37%
17,FC(F)(F)c1ccc(-c2ccc(CNC3CCN(CCN4CCOCC4)CC3)cc2)cc1,74%
18,CC(C)NCc1ccc(OCc2cccc(COc3ccc(CNC(C)C)cc3I)c2)c(I)c1.Cl,92%
19,Cc1ccc(N2CCN(C(=O)c3cccc(-c4cncc5nc(-c6ccco6)n(C)c45)c3)CC2)nc1,91%
20,O=C(O)C(F)(F)F.c1ccc(CNCc2cccc(-c3ccc(-c4nc5ccccc5[nH]4)cc3)c2)cc1,39%

row,Structure (SMILES),Inhibition
1,CC1CN(c2ccc(NC(=O)c3ccc(F)cc3)cc2)CCN1Cc1cccc(F)c1.O=C(O)C(F)(F)F (stereo not drawn),76%
2,Cc1csc(-c2nc(NCCc3c(C)noc3C)ncc2-c2ccsc2)n1,82%
3,CCS(=O)(=O)N1CCN(c2nc(-c3ccccc3)nc(COC)c2Cc2ccccc2F)CC1,34%
4,O=C(NCc1cccc(C(F)(F)F)c1)[C@@H]1CCCN1C(=O)c1ccc(O)c(-c2ccc(Cl)c(Cl)c2)c1,97%
5,CN(C)Cc1cccc(-c2cc3c(-c4cnn(C)c4)c(Cl)cnc3[nH]2)c1,21%
6,CC(C)COc1ccc2ccccc2c1CNCCCCCCNCc1c(OCC(C)C)ccc2ccccc12.CS(=O)(=O)O,95%
7,CC1(C(=O)Nc2ccc([N+](=O)[O-])cc2O)CC2c3ccccc3C1c1ccccc12 (stereo not drawn),16%
8,Cn1cnc(CCNC(=O)c2ccc(-c3ccc(-c4nc5cc(F)ccc5[nH]4)cc3)cc2)c1,15%
9,O=C(NCCNc1ccnc(Nc2ccc(F)cc2)n1)c1cc2ccccc2s1,34%
10,COCCNCc1ccc(-c2ccc(CNc3ccc4ncccc4c3)cc2)cc1.O=C(O)C(F)(F)F,4%
11,CCN(CC)S(=O)(=O)n1ncc2c3c(N)nc(N)nc3ccc21.Cl,16%
12,CCCNC(=O)c1ccc(N2CCC(c3ccccc3C)CC2)nc1.O=C(O)C(F)(F)F,80%
13,CC(=O)c1sc(NC(=O)Nc2ccc(C)cc2C)nc1C,68%
14,O=C(O)C(F)(F)F.Oc1ccc(CCCNc2nc(NCc3cccc4ccccc34)nc(NC3CCNCC3)n2)cc1,0%
15,FC(F)(F)c1ccc2[nH]c(-c3cccc(-c4ccc(CNCc5ccccc5)cc4)c3)nc2c1.O=C(O)C(F)(F)F,99%
16,COc1ccc(/C=C/C(=O)N2CCc3cc4nccc(N5CCN6CCC[C@H]6C5)c4cc32)cc1,98%
17,Cc1noc(C)c1-c1ccc2c(Nc3ccccc3C(C)(C)C)c(C(=O)NC3CCCC3)cnc2c1.Cl,79%
18,O=C(NC(CCCN1CCC(c2ccccc2)CC1)c1ccc(Cl)c(Cl)c1)c1cc(C(F)(F)F)cc(C(F)(F)F)c1 (stereo not drawn),87%
19,CCCc1cc(OC)c(C[C@@H]2c3cc(O)c(Cl)cc3CCN2C)cc1OC.Cl,98%
20,CS(=O)(=O)CCNCc1nc(-c2ccc3c(=O)[nH]cnc3c2)cs1,96%
